Results filed as inconclusive are left out. Activity calls are given as the source filed them. Calls come from the whole dose curve.
% is set by controls: 0 for no effect and ±100 for the full control effect.

Thyrotropin receptor (Homo sapiens), sequence (P16473 whole entry, looked up): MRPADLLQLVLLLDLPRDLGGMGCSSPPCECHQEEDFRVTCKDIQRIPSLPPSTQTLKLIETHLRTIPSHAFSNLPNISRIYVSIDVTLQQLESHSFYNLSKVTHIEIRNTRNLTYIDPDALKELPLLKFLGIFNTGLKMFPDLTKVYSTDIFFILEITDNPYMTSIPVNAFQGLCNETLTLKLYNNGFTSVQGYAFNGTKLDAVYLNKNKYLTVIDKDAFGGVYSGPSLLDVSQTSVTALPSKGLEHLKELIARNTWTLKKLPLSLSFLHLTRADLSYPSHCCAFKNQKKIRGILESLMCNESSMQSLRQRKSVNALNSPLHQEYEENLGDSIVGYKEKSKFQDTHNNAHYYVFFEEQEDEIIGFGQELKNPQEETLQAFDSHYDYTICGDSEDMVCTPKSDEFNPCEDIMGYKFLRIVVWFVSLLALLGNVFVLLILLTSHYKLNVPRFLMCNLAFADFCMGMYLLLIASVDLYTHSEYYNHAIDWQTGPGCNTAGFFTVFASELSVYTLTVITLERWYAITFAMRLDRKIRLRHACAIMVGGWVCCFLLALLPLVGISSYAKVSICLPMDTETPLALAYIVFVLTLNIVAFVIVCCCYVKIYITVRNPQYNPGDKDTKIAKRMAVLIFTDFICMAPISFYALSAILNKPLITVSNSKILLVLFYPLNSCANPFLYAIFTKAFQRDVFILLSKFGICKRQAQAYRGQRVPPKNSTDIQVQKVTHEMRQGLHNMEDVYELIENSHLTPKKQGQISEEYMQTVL

Tested on in one assay: not listed separately
As to the kind of experiment: qHTS assay to identify small molecule agonists or antagonists of the thyroid stimulating hormone receptor (TSHR) signaling pathway - wild type cell line counter screen (AID 1259384). As to conditions: HEK293 wild type, cAMP HTRF counter-screen, stronger effect = higher value; series mostly up to 92.4 µM. In a few lines: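 Counter screen in untransfected Hek293: compounds (15-point titration, triplicate) plus phosphodiesterase inhibitor Ro20-1724 added after 18 h plating; 30 min RT. Intracellular cAMP via competitive d2/cryptate immunoassay, 1 h incubation.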
(In general: In qHTS, concentration-response curves come from the screen itself.)
For the compound `COC[C@@H](NC(C)=O)C(=O)NCc1ccccc1`, the compound was classed as inactive.
Same read-out and setting: for `CC[C@@H](CO)NC(=O)[C@@H]1C=C2c3cccc4[nH]cc(c34)C[C@H]2N(C)C1` the value was “inactive”.
Regarding `CCN[C@@H](C)Cc1ccccc1`, the outcome was inactive.
In the case of `Clc1cc2c(cc1Cl)Oc1cc(Cl)c(Cl)cc1O2`, the cAMP activity change was 1.16% [at 0.349 µM] (inactive).
For the compound `CCC1(c2ccccc2)CCC(=O)NC1=O` (configuration not stated), the compound was classed as inactive.
The same measure, in the same setting: then `CN(C)C(=O)Oc1cc(OC(=O)N(C)C)cc(C(O)CNC(C)(C)C)c1` (configuration not stated), with “inactive”; and `N[C@@H]1C[C@H]1c1ccccc1`, with “inactive”.
Consider `CCC(C)(C#N)N=NC(C)(C#N)CC` (configuration not stated), for which the call was inactive.
As to `O=C(Cl)C(Cl)(Cl)Cl`, the compound was classed as inactive.
Take `COc1ccc(C=O)cc1O`: the outcome was inactive.
Still for that read-out and setting: then `CCC(CC)(CNC(=O)CCCO)c1cccc(OC)c1`, with “inactive”.
On the same count and under the same terms, for `CCCOC(=O)c1cncn1C(C)c1ccccc1` (configuration not stated) the value was “inactive”.

The target of another assay is Thyrotropin receptor (Homo sapiens) (UniProt P16473). As to the kind of experiment: qHTS assay to identify small molecule antagonists of the thyroid stimulating hormone receptor (TSHR) signaling pathway (AID 1259385). Note: nearly all actives have a fitted effect of over 20% in size. As to conditions: TSHR-HEK293 cAMP HTRF, TSH-stimulated antagonist mode; series mostly up to 92.4 µM. The method, boiled down:
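Antagonist mode: compound-treated TSHR-expressing HEK293 cells were stimulated with 1.5 ng/mL TSH (final) in presence of Ro20-1724 for 30 min at RT. HTRF cAMP detection after 1 h; each compound tested at 15 concentrations, triplicate.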
In the case of `COC[C@@H](NC(C)=O)C(=O)NCc1ccccc1`, the result was inactive.
Consider `CC[C@@H](CO)NC(=O)[C@@H]1C=C2c3cccc4[nH]cc(c34)C[C@H]2N(C)C1`, for which the call was inactive.
Same read-out and setting: for `CCN[C@@H](C)Cc1ccccc1` the value was “inactive”.
As to `CC(Cc1ccccc1)NCCCCl` (configuration not stated), the call was inactive.
On to `Clc1cc2c(cc1Cl)Oc1cc(Cl)c(Cl)cc1O2`, for which the activity change, negative = inhibition is -3.4% [at 0.349 µM] (inactive).
Consider `CC(C)N(Cc1ccccc1)C(=O)C(C)(C)C`, for which the compound was called inactive.
Turning to `CCC1(c2ccccc2)CCC(=O)NC1=O` (configuration not stated), the call was inactive.
For `CN(C)C(=O)Oc1cc(OC(=O)N(C)C)cc(C(O)CNC(C)(C)C)c1` (configuration not stated), the compound was called inactive.
As to `N[C@@H]1C[C@H]1c1ccccc1`, the compound was called inactive.
`OP(O)c1ccccc1`: the outcome was inactive.
With `CCC(C)(C#N)N=NC(C)(C#N)CC` (configuration not stated), the call was inactive.
`COc1ccc(C=O)cc1O`: the call was inactive.
In the case of `CCC(CC)(CNC(=O)CCCO)c1cccc(OC)c1`, the outcome was inactive.
As to `C[N+]1(C)CCCCC1`, the outcome was inactive.
In the case of `CCCOC(=O)c1cncn1C(C)c1ccccc1` (configuration not stated), the compound was classed as inactive.

The values are drawn from PubChem BioAssay (Tox21).
